Laboratory results: PubChem BioAssay AID1159580 (chemical genetic matrix, 2015)
About 2,000 (36%) of roughly 5,500 compounds were called active. Inconclusive results (about 18%) are left out. No stated cut-off is given here; in the data, active means normalized growth mostly below about 0.91 (no sharp cut-off); inconclusive means no clear call, values can overlap the other calls; inactive means mostly above about 0.92. The list shows a part of the results.

Experiment: chemical genetic growth profiling, strain panel (AID 1159580);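 further: tested at 20 µM; growth read once vehicle control cultures reached saturation at 30 °C; 1 = growth at the plate median or of vehicle wells; lower values mean less growth of the strain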
Conditions: growth OD
[1] = S. cerevisiae deletion strains, locus YHR030C, strain SLT2, hits give low values
[2] = S. cerevisiae deletion strains, locus YHR079C, strain IRE1, hits give low values
[3] = S. cerevisiae deletion strains, locus YJL095W, strain BCK1, hits give low values
[4] = S. cerevisiae deletion strains, locus YJR066W, strain TOR1, hits give low values
[5] = S. cerevisiae deletion strains, locus YLR113W, strain HOG1, hits give low values
[6] = S. cerevisiae deletion strains, locus YNL183C, strain NPR1, hits give low values
[7] = S. cerevisiae deletion strains, locus YOR231W, strain MKK1, hits give low values
[8] = S. cerevisiae deletion strains, locus YPL256C, strain CLN2, hits give low values
[9] = S. cerevisiae deletion strains, locus YDR150W, strain NUM1, hits give low values
[10] = S. cerevisiae deletion strains, locus YGR229C, strain SMI1, hits give low values
[11] = S. cerevisiae deletion strains, locus YPL055C, strain LGE1, hits give low values
[12] = S. cerevisiae deletion strains, locus YPL241C, strain CIN2, hits give low values
[13] = S. cerevisiae deletion strains, locus YDL101C, strain DUN1, hits give low values

Measured: normalized growth

COC(=O)C(c1ccccc1)C1CCCCN1 (stereo unspecified)
inactive: [1] 0.978 | [2] 0.975 | [3] 0.974 | [4] 0.934 | [5] 0.95 | [6] 0.891 | [7] 0.971 | [8] 0.972

O=C(NCCNCC(O)COc1ccc(O)cc1)N1CCOCC1 (stereo unspecified)
inactive: S. cerevisiae deletion strains, locus YAL040C, strain CLN3, hits give low values 0.976 | S. cerevisiae deletion strains, locus YCL061C, strain MRC1 (second series), hits give low values 1 | [9] 0.993 | S. cerevisiae deletion strains, locus YDR363W, strain ESC2, hits give low values 1.01 | S. cerevisiae deletion strains, locus YER002W, strain NOP16, hits give low values 1.02 | [10] 1.02 | S. cerevisiae deletion strains, locus YMR307W, strain GAS1, hits give low values 0.997 | S. cerevisiae deletion strains, locus YNL128W, strain TEP1, hits give low values 0.998 | S. cerevisiae deletion strains, locus YNL175C, strain NOP13, hits give low values 0.998 | S. cerevisiae deletion strains, locus YNL197C, strain WHI3, hits give low values 0.993 | S. cerevisiae deletion strains, locus YNL224C, strain SQS1, hits give low values 0.997 | S. cerevisiae deletion strains, locus YOR083W, strain WHI5 (second series), hits give low values 1.01 | [11] 1.02 | [12] 1

Cc1ccc(OS(=O)(=O)c2ccc(Cl)cc2)c([N+](=O)[O-])n1
inactive: S. cerevisiae deletion strains, locus YAL013W, strain DEP1, hits give low values 0.965 | S. cerevisiae deletion strains, locus YBR229C, strain ROT2, hits give low values 0.987 | [13] 0.932 | S. cerevisiae deletion strains, locus YDL134C, strain PPH21, hits give low values 0.968 | [9] 0.833 | S. cerevisiae deletion strains, locus YEL061C, strain CIN8, hits give low values 0.964 | S. cerevisiae deletion strains, locus YGR078C, strain PAC10, hits give low values 0.931 | [10] 0.978 | [1] 0.775 | S. cerevisiae deletion strains, locus YHR087W, strain rtc3, hits give low values 0.975 | S. cerevisiae deletion strains, locus YJR043C, strain POL32, hits give low values 0.945 | S. cerevisiae deletion strains, locus YJR075W, strain HOC1, hits give low values 0.917 | S. cerevisiae deletion strains, locus YKL190W, strain CNB1, hits give low values 0.968 | S. cerevisiae deletion strains, locus YLR039C, strain RIC1, hits give low values 0.895 | S. cerevisiae deletion strains, locus YLR058C, strain SHM2 (second series), hits give low values 0.988 | S. cerevisiae deletion strains, locus YLR085C, strain ARP6, hits give low values 0.875 | S. cerevisiae deletion strains, locus YLR262C, strain YPT6, hits give low values 0.908 | S. cerevisiae deletion strains, locus YML094W, strain GIM5, hits give low values 0.953 | S. cerevisiae deletion strains, locus YMR219W, strain ESC1, hits give low values 0.973 | S. cerevisiae deletion strains, locus YMR263W, strain SAP30, hits give low values 0.95 | S. cerevisiae deletion strains, locus YNL153C, strain GIM3, hits give low values 0.936 | S. cerevisiae deletion strains, locus YNL298W, strain CLA4 (second series), hits give low values 0.915 | S. cerevisiae deletion strains, locus YNL322C, strain KRE1, hits give low values 0.976 | S. cerevisiae deletion strains, locus YNR030W, strain Alg12, hits give low values 0.943 | [11] 0.962 | [12] 0.943 | S. cerevisiae deletion strains, locus YPR135W, strain CTF4, hits give low values 0.877 | S. cerevisiae strains, strain wild type, hits give low values 0.949

Cc1ccc(OS(=O)(=O)c2c(Cl)sc(Cl)c2Br)c([N+](=O)[O-])n1
inactive: S. cerevisiae deletion strains, locus YAR019C, strain CDC15, hits give low values 0.964 | S. cerevisiae deletion strains, locus YBL105C, strain PKC1, hits give low values 0.964 | S. cerevisiae deletion strains, locus YBR135W, strain CKS1, hits give low values 0.968 | S. cerevisiae deletion strains, locus YBR136W, strain MEC1, hits give low values 0.967 | S. cerevisiae deletion strains, locus YBR160W, strain CDC28, hits give low values 0.963 | S. cerevisiae deletion strains, locus YDL017W, strain CDC7, hits give low values 0.957 | S. cerevisiae deletion strains, locus YDL028C, strain MPS1, hits give low values 0.972 | [13] 0.956 | S. cerevisiae deletion strains, locus YDL108W, strain KIN28, hits give low values 0.965 | S. cerevisiae deletion strains, locus YDL132W, strain cdc53, hits give low values 0.961 | S. cerevisiae deletion strains, locus YDL214C, strain PRR2, hits give low values 0.962 | S. cerevisiae deletion strains, locus YDR052C, strain DBF4, hits give low values 0.968 | S. cerevisiae deletion strains, locus YDR054C, strain cdc34, hits give low values 0.956 | S. cerevisiae deletion strains, locus YDR226W, strain ADK1, hits give low values 0.953 | S. cerevisiae deletion strains, locus YDR477W, strain SNF1, hits give low values 0.97 | S. cerevisiae deletion strains, locus YER123W, strain YCK3, hits give low values 0.952 | S. cerevisiae deletion strains, locus YER133W, strain GLC7, hits give low values 0.975 | S. cerevisiae deletion strains, locus YFL009W, strain cdc4, hits give low values 0.961 | S. cerevisiae deletion strains, locus YFL029C, strain CAK1, hits give low values 0.96 | S. cerevisiae deletion strains, locus YFR003C, strain YPI1, hits give low values 0.961 | S. cerevisiae deletion strains, locus YFR019W, strain FAB1, hits give low values 0.98 | S. cerevisiae deletion strains, locus YFR028C, strain CDC14, hits give low values 0.965 | S. cerevisiae deletion strains, locus YGR040W, strain KSS1, hits give low values 0.972 | S. cerevisiae deletion strains, locus YGR052W, strain FMP48, hits give low values 1 | S. cerevisiae deletion strains, locus YGR092W, strain DBF2, hits give low values 0.951 | [1] 0.961 | [2] 0.929 | S. cerevisiae deletion strains, locus YHR082C, strain KSP1, hits give low values 1.07 | S. cerevisiae deletion strains, locus YHR205W, strain SCH9, hits give low values 0.953 | S. cerevisiae deletion strains, locus YIL147C, strain SLN1, hits give low values 0.966 | [3] 0.968 | S. cerevisiae deletion strains, locus YJL128C, strain PBS2, hits give low values 0.909 | S. cerevisiae deletion strains, locus YJL157C, strain FAR1, hits give low values 0.96 | S. cerevisiae deletion strains, locus YJR016C, strain ILV3, hits give low values 0.965 | S. cerevisiae deletion strains, locus YJR066W, strain TOR1 (second series), hits give low values 0.956 | [4] 1.02 | S. cerevisiae deletion strains, locus YKL048C, strain ELM1, hits give low values 0.965 | S. cerevisiae deletion strains, locus YKL067W, strain YNK1, hits give low values 0.959 | S. cerevisiae deletion strains, locus YKL101W, strain HSL1, hits give low values 0.979 | S. cerevisiae deletion strains, locus YKL193C, strain SDS22, hits give low values 0.963 | S. cerevisiae deletion strains, locus YKL203C, strain TOR2, hits give low values 0.991 | S. cerevisiae deletion strains, locus YLR133W, strain CKI1, hits give low values 0.968 | S. cerevisiae deletion strains, locus YLR403W, strain SFP1, hits give low values 0.967 | S. cerevisiae deletion strains, locus YML070W, strain DAK1, hits give low values 0.959 | S. cerevisiae deletion strains, locus YMR001C, strain CDC5, hits give low values 0.957 | S. cerevisiae deletion strains, locus YMR205C, strain PFK2 (second series), hits give low values 0.971 | S. cerevisiae deletion strains, locus YMR277W, strain FCP1, hits give low values 0.961 | S. cerevisiae deletion strains, locus YNL006W, strain LST8, hits give low values 0.962 | S. cerevisiae deletion strains, locus YNL020C, strain ARK1, hits give low values 0.971 | S. cerevisiae deletion strains, locus YNL161W, strain CBK1, hits give low values 0.968 | [6] 1.01 | S. cerevisiae deletion strains, locus YNL207W, strain RIO2, hits give low values 0.955 | S. cerevisiae deletion strains, locus YNL222W, strain SSU72, hits give low values 0.971 | S. cerevisiae deletion strains, locus YNL307C, strain MCK1 (second series), hits give low values 0.965 | S. cerevisiae deletion strains, locus YOL078W, strain AVO1, hits give low values 0.967 | S. cerevisiae deletion strains, locus YOL136C, strain PFK27, hits give low values 0.957 | S. cerevisiae deletion strains, locus YOR061W, strain CKA2, hits give low values 0.962 | S. cerevisiae deletion strains, locus YOR119C, strain RIO1, hits give low values 1.04 | [7] 0.942 | S. cerevisiae deletion strains, locus YOR329C, strain SCD5, hits give low values 0.959 | S. cerevisiae deletion strains, locus YPL031C, strain PHO85, hits give low values 0.959 | S. cerevisiae deletion strains, locus YPL153C, strain RAD53, hits give low values 0.963 | S. cerevisiae deletion strains, locus YPL204W, strain HRR25, hits give low values 0.978 | S. cerevisiae deletion strains, locus YPL209C, strain IPL1, hits give low values 0.963 | [8] 0.92 | S. cerevisiae deletion strains, locus YPR025C, strain CCL1, hits give low values 0.964 | S. cerevisiae deletion strains, locus YPR106W, strain ISR1, hits give low values 0.961 | S. cerevisiae deletion strains, locus YPR111W, strain DBF20, hits give low values 0.948 | S. cerevisiae deletion strains, strain NNK1, hits give low values 0.956 | S. cerevisiae deletion strains, strain TSCII, hits give low values 0.957
active: [5] 0.818
